Source: paper PMC4552634, “A New Set of Chemical Starting Points with Plasmodium falciparum Transmission-Blocking Potential for Antimalarial Drug Discovery” (PLoS ONE, 2015)
Among all 13,000 compounds or so, about 3,200 (25%) showed an effect of 50% or more. The list shows a part of the results.

system: P. falciparum stage V gametocytes; design: BacTiter-Glo ATP luminescence viability of purified stage V gametocytes in 384-well plates, per cent inhibition versus DMSO; conditions: 48 h, 5 µM; inhibitor

Row | Structure (SMILES) | % Inhibition [%]
1 | FC(F)(F)c1ccc2nccc(NN=Cc3ccccc3)c2c1 [TCMDC-142024] | -3.615
2 | CCCS(=O)(=O)c1nc(S(=O)(=O)c2ccc(Cl)cc2)c(N2CCCCC2)s1 [TCMDC-124768] | -49.43
3 | CCCC(C)Nc1nc(C)cc(NCCC(=O)Nc2ccc(OC)cc2)n1 (stereo not drawn) [TCMDC-134762] | 20.26
4 | CCN(CC)CCn1c(=N)n(CC(O)c2ccc(Cl)c(Cl)c2)c2ccccc21 (stereo not drawn) [TCMDC-124062] | 86.67
5 | COc1ccc(-n2ccnc2)cc1CNC1CCN(CC2Cn3c(=O)ccc4ccc(F)c2c43)CC1 (centres unmarked) [TCMDC-134407] | -10.31
6 | O=C(Nc1cccc(-c2nc3ccccc3s2)c1)c1ccccc1[N+](=O)[O-] [TCMDC-125736] | -19.42
7 | COc1ccc(Cn2c(Nc3cccc(C(F)(F)F)c3)nc3cc(C(=O)NC(C)C)cnc32)cc1Cl [TCMDC-138556] | 8.056
8 | COc1cccc2c(O)c(CNC3CCCCC3)ccc12 [TCMDC-137595] | 11.64
9 | CN1CCC(c2c[nH]c3ccc(NC(=O)Nc4ccc(-c5ccncc5)c(Cl)c4Cl)cc23)CC1 [TCMDC-139179] | -11.47
10 | CC(C)Nc1ccc(Nc2ccnc3cc4ccccc4cc23)cc1 [TCMDC-123916] | -35.26
11 | CC(Cc1ccc(-c2nc3ccccc3[nH]2)cc1)NCC(O)c1cccc(C(F)(F)F)c1 (centres unmarked) [TCMDC-131524] | -16.53
12 | CC(C)Nc1cc(C(=O)N[C@@H](Cc2ccccc2)[C@H](O)CNC2CCOCC2)c(F)c(N2CCCCS2(=O)=O)c1 [TCMDC-135541] | -18.96
13 | Cc1cccc2[nH]c(-c3ccc(-c4cccc(NCc5cn6cccnc6n5)c4)cc3)nc12 [TCMDC-136896] | -19.99
14 | COC(=O)c1noc(C)c1I [TCMDC-131678] | -0.6747
15 | CCCCn1c(Sc2ccc(C#N)c([N+](=O)[O-])c2)nnc1-c1ccc(OC)cc1 [TCMDC-135583] | 19.44
16 | Cc1cccc2nc(-c3ccc(-c4ccc(CN5CCCC(N)C5)cc4)s3)[nH]c12.O=C(O)C(F)(F)F (centres unmarked) [TCMDC-133864] | 61.01
17 | CS(=O)(=O)Nc1cccc(-c2cnc3[nH]cc(-c4ccc(CCC(=O)O)cc4)c3c2)c1 [TCMDC-136222] | -32.54
18 | COC(=O)c1ccc2nc(-c3ccc(C(=O)NCc4ccc(Cl)c(Cl)c4)cc3)[nH]c2c1 [TCMDC-140445] | 73.87
19 | CC(C)CCn1c(Sc2ccc(C#N)c([N+](=O)[O-])c2)nnc1-c1ccc(Cl)cc1 [TCMDC-135596] | 54.47
20 | COc1ccc2[nH]cc(C3CCN(CCCCCNC(=O)c4ccc(-c5ccccc5)cc4)CC3)c2c1 [TCMDC-139053] | 30.55
21 | COc1ccc2nc(C)cc(NN=Cc3ccccc3Cl)c2c1 [TCMDC-142078] | -47.04

Row | Structure (SMILES) | % Inhibition [%]
22 | CCCC(=O)NC(c1ccc(C(C)C)cc1)c1ccc2cccnc2c1O (stereo not drawn) [TCMDC-123884] | 62.61
23 | CSc1ccc(CN2CCC(NC(=O)c3ccc(-c4cccc(Cl)c4)s3)CC2)cc1 [TCMDC-134341] | 12.93
24 | COc1ccc(-c2cncc3ccc(C(=O)NCc4ccncc4)nc23)cc1 [TCMDC-125411] | 51.25
25 | COC(=O)c1sc2ccccc2c1NC(=O)c1ccc(C)c(C)c1 [TCMDC-125650] | 21.99
26 | Cc1nn(C)c(C)c1CN(Cc1nc(-c2cccc(Oc3ccccc3)c2)oc1C)C1CC1 [TCMDC-124629] | 8.903
27 | CN(c1ccnc(Nc2ccc(CS(C)(=O)=O)cc2)n1)C1CCN(Cc2ccccc2)CC1 [TCMDC-134396] | -3.005
28 | COc1cc(CCCON2C(N)=NC(N)=NC2(C)C)cc(OC)c1OC [TCMDC-131726] | 7.417
29 | CC=CCON1C(N)=NC(N)=NC1(C)C [TCMDC-131381] | 17.92
30 | OC(CNCc1ccccc1Oc1ccccc1)c1cc(Br)cs1 (centres unmarked) [TCMDC-141369] | 34.47
31 | CC1CN(c2cnn(Cc3ccc(NC(=O)Nc4cccc(C(F)(F)F)c4)cc3)c(=O)c2Cl)CC(C)N1 (stereo not drawn) [TCMDC-141938] | -19.52
32 | Brc1cc2c(cc1C=NNc1nc(Nc3ccccc3)nc(Nc3ccccc3)n1)OCO2 [TCMDC-124195] | 14.96
33 | O=C(Nc1ccc(Cn2ncc(N3CCNCC3)c(Cl)c2=O)cc1)Nc1ccc(-c2ccccc2)cc1 [TCMDC-141922] | -25.28
34 | Cc1nc2c(s1)c(=O)cc(CCc1cccc(F)c1F)n2CC(=O)N(Cc1ccc(-c2ccc(C(F)(F)F)cc2)cc1)C1CCN(C(C)C)CC1 [TCMDC-141264] | 113.7
35 | CNc1ccc(CNCc2cccc(-c3ccc(-c4nc5ccc(C(F)(F)F)cc5[nH]4)cc3)c2)cc1 [TCMDC-132982] | -73.95
36 | O=C1COc2ccc(CNC3CCC(O)(CCc4ccnc5cc6c(cc45)OCCO6)CC3)nc2N1 (centres unmarked) [TCMDC-141941] | 32.09
37 | CN1CCC(NCc2ccc(-c3ccc(S(=O)(=O)NCc4ccccc4)s3)cc2)CC1 [TCMDC-132231] | 68.61
38 | Cc1cccc2[nH]c(-c3cccc(-c4ccc(NC(=O)Nc5cccc(C#N)c5)cc4)c3)nc12 [TCMDC-133192] | 2.358
39 | CC(C)(CNCc1ccc(F)c(F)c1)c1nc(-c2ccc(Cl)c(O)c2)c(-c2ccnc(N)n2)[nH]1 [TCMDC-141163] | -6.922
40 | CN(C)CCCNC(=O)c1ccccc1Sc1ccccc1C#N [TCMDC-137689] | -3.028
41 | CCN1CCC(N(Cc2ccc(-c3ccc(C(F)(F)F)cc3)cc2)C(=O)Cn2c(CCc3cccc(F)c3F)cc(=O)c3c2CCCC3)CC1 [TCMDC-141326] | 67.51
